A selection: hits, their analogues and other compounds. The true share with any hit is near 2.4%.
PREPL inh = PREPL enzyme inhibitors, primary screen, biochemical, fluorescence polarization; inhibition, % at 5.96 µM; AID 2751, 2010; recombinant PREPL, fluorescence polarization activity-based probe; 320,000 compounds, 0.68% hits; Prolyl endopeptidase-like (Homo sapiens), Q4J6C6; in the data active = inhibition above about 43%
PP5 inh = PP5 phosphatase inhibitors, primary screen, biochemical, fluorescence. Serine/threonine-protein phosphatase 5 (Homo sapiens), P53041. purified PP5c, OMFP substrate fluorescence. inhibition, % at 6.7 µM. 320,000 compounds, 0.18% hits. AID 1987, 2009;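 active = inhibition above the campaign's mean inhibition across all tested compounds plus 3 SD, cut at about 9.5% in these data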
Rpn11 block = Rpn11 (PSMD14) deubiquitinase inhibitors, primary screen, biochemical, fluorescence polarization, uHTS | human 26S proteasome, Ub4-pepOG fluorescence polarization; 20S core pre-blocked with epoxomicin | AID 588493, 2011 | 26S proteasome non-ATPase regulatory subunit 14 (Homo sapiens), O00487 | 360,000 compounds, 0.59% hits | inhibition, % at 20 µM;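 active = inhibition at 20 µM, scaled to each plate's controls, above about 33%, limit read from the data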
NadD block = inhibitors of S. aureus NadD, primary screen, biochemical, colorimetric, uHTS. Nicotinate-nucleotide adenylyltransferase NadD (Staphylococcus aureus N315). purified NadD enzyme, colorimetric absorbance read-out. inhibition, % at 20 µM. 360,000 compounds, 0.78% hits. AID 602399, 2012; in the data active = inhibition above about 26%
PP1 inh = PP1-alpha phosphatase inhibitors, primary screen, counter-screen for PP5 inhibitor project, biochemical, fluorescence, OMFP substrate, single point. AID 2235, 2010. 320,000 compounds, 0.9% hits. Serine/threonine-protein phosphatase PP1-alpha catalytic subunit (Homo sapiens), P62136. purified PP1alpha. inhibition, % at 6.7 µM;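 active = inhibition above the mean inhibition of all tested compounds plus 3 SD, computed separately for each screening campaign, cut at about 15% in these data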
Target sequence (P62136 whole entry, looked up): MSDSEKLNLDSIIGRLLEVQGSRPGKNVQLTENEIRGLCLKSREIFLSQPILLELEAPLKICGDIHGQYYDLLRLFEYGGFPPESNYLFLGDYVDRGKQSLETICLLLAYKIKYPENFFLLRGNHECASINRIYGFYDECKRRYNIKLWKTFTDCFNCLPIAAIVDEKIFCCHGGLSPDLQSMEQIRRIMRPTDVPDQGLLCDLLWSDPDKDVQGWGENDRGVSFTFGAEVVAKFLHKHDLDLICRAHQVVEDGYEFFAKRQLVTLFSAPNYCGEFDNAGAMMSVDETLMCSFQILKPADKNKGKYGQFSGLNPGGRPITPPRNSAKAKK
Numbers stand for hits; – = inactive; · = no result shown.

SMILES	PREPL inh	PP5 inh	Rpn11 block	NadD block	PP1 inh
O=C(COc1ccc(Cl)cc1Cl)NN1C(=O)/C(=C\c2ccc(Cl)cc2)SC1=S	–	–	–	33	–
CCOC(=O)CSc1nc2ccc(N3CCOCC3)cc2c(=O)n1Cc1ccc2c(c1)OCO2	52	–	·	·	–
CCOc1ccc2[nH]c3c(N4CCN(c5ccccn5)CC4)ncnc3c2c1	68	–	–	–	–
COc1cccc(CNC(=O)[C@@H]2CCCN2C(=O)OC(C)(C)C)c1	·	·	·	–	·
CC(C)Oc1ccc(CN2CCC2(C)C(=O)Nc2cccc3cccnc23)cc1 (centres undefined)	·	·	–	–	·
CCC(CC)C1=NN2C(=N)/C(=C\c3cc(C)n(-c4cccc(C)c4)c3C)C(=O)N=C2S1	–	–	–	41	–
Cc1ccc(-n2nc3c(c2NC(=O)c2ccc(S(=O)(=O)N4CCOCC4)cc2)CSC3)c(C)c1	–	–	–	34	–
CCN(CC)C(=O)CSc1nc(-c2cccs2)cc(-c2cccs2)c1C#N	–	–	–	–	16
O=C(O)c1ccc(-n2c(=O)c3ccccc3c3ccccc3c2=O)cc1	–	–	–	–	–
Cc1noc(C)c1S(=O)(=O)Nc1ccc2c(c1)C(=O)N([C@H](C)CO)C[C@H](C)[C@@H](CN(C)C(=O)Nc1ccccc1)O2	–	·	–	–	·
COC(=O)/C(=C\c1c[nH]c2ccccc12)NC(C)=O	–	–	–	–	16
O=C(N/N=C/c1ccc2cccc(OCc3ccccc3)c2n1)c1ccc(Br)cc1	–	–	–	–	17
CC(C)(C)c1ccc(OCCC(=O)Nc2cccc(S(=O)(=O)N3CCCCC3)c2)cc1	–	–	–	–	16
CN(C)C(CNC(=O)c1ccc(NS(=O)(=O)c2ccc3[nH]c(=O)[nH]c3c2)cc1)c1ccccc1 (centres undefined)	–	–	–	–	–
Cc1ccc(NC(=O)CN(C)CC(=O)Nc2ccc(N3CCOCC3)cc2)c(C)c1	54	–	–	–	–
CCOc1ccc(N2C(=O)CS/C2=C(\C(Cl)=C(Cl)Cl)[N+](=O)[O-])cc1	–	–	71	–	–
O=C(CSc1ncnc2ccccc12)Nc1cc(S(=O)(=O)N2CCCCC2)ccc1Cl	–	–	–	–	16
CSc1nc(O)c(Nc2ccccc2)c(=O)[nH]1	·	·	–	–	·
CCn1nc(C)c(CN2CCC(n3nccc3NC(=O)Cc3ccccc3)CC2)c1C	–	–	–	–	–
Cc1ccc(N2CCN(S(=O)(=O)c3ccc4c(c3)oc(=O)n4C)CC2C)cc1 (centres undefined)	–	–	–	–	–
COc1ccc(Cc2nnc(SCC(=O)Nc3cc(Cl)ccc3C)[nH]c2=O)cc1	–	–	–	–	–
Cc1cccc(N2CCN(S(=O)(=O)c3ccc4[nH]c(=O)ccc4c3)CC2)c1C	–	–	–	–	16
COc1ccc(OC2(C)CCN(Cc3ccc(-c4ccccc4)o3)C2)cc1 (centres undefined)	·	·	–	–	·
COc1cccc(NC(=O)N(C)C[C@H]2Oc3cc(C#Cc4ccncc4)ccc3S(=O)(=O)N([C@H](C)CO)C[C@H]2C)c1	·	·	–	–	·
O=C(CN1CCN(c2nc(-c3ccccc3)cs2)CC1)Nc1ccc2c(c1)OCO2	48	–	–	–	–
SMILES	PREPL inh	PP5 inh	Rpn11 block	NadD block	PP1 inh
O=C(NC(=S)NC1C2CC3CC(C2)CC1C3)c1ccccc1 (centres undefined)	–	–	–	–	–
CCOc1ccccc1OCC(=O)OCc1csc(CC(=O)Nc2ccccc2C)n1	–	–	–	–	–
O=C1CN(C(=O)N[C@@H](Cc2ccccc2)C(=O)N[C@@H](C(=O)O)c2ccccc2)c2ccccc2N1	–	–	–	–	–
COc1cccc2c1cc1c(=O)n(CC(=O)N3CCCC3)nc(C)n12	·	·	–	–	·
Cc1ccn(C(=O)c2ccc(NC(=O)CC(C)C)cc2)n1	71	–	–	–	–
CC(=O)c1sc(N/N=C2\CC3CCC2(C)C3(C)C)nc1C (centres undefined)	–	–	–	–	–
CC1(OC(=O)C2CCCC2)C(=O)C=C2C=C(c3ccsc3)N(CCc3c[nH]c4ccccc34)C=C2C1=O (centres undefined)	–	–	–	–	17
CC(=O)OC[C@]1(OC(C)=O)C[C@@]23CC[C@H]4[C@@](C)(CCC[C@@]4(C)C(=O)O)[C@@H]2CC[C@@H]1C3	–	–	–	–	–
COc1ccccc1NC(=S)N=Nc1c(O)[nH]c2ccc(Br)cc12	–	–	–	30	–
CCC(C)(C)c1ccc(OCCCC[n+]2ccccc2)c(C(C)(C)CC)c1	–	–	–	–	15
CCN(CC)c1ccc(CNCc2cccs2)cc1	–	–	–	–	17
O=C(/C=C/c1ccco1)Nc1nc(-c2ccccc2)cs1	–	–	–	–	–
Cc1cccc(C)c1-n1nnnc1C1c2ccccc2C(=O)N1C1CC1 (centres undefined)	·	·	·	–	·
CCC1=NN2C(=N)/C(=C/c3cc(C)n(Cc4ccccc4)c3C)C(=O)N=C2S1	–	–	–	–	16
CCOc1cc(C(c2c(C)[nH][nH]c2=O)c2c(C)[nH][nH]c2=O)ccc1OC(=O)c1cccc([N+](=O)[O-])c1	86	–	–	–	–
Cc1cccc2c(N=NC(=O)c3ccc(NS(=O)(=O)c4cccs4)cc3)c(O)[nH]c12	–	–	–	61	16
CCN1/C(=C/C=C/C=C/c2sc3ccccc3[n+]2CC)Sc2ccccc21	–	–	·	·	47
CC(C)(C)OC(=O)[C@H](Cc1ccccc1)NC(=O)c1nc[nH]c1C(=O)N[C@@H](Cc1ccccc1)C(=O)OC(C)(C)C	–	–	–	–	–
C=CCN1C(=O)C(O)(CC(=O)c2ccc(-n3cccc3)cc2)c2ccccc21 (centres undefined)	–	–	–	27	–
CCC(c1nnnn1CCc1ccccc1)N(Cc1ccco1)Cc1cc2c(C)ccc(C)c2[nH]c1=O (centres undefined)	–	–	–	–	16
CCCCC1=CC2=C(c3ccco3)C(=O)C(C)(OC(=O)c3ccc(OC)cc3)C(=O)C2=CN1Cc1ccco1 (centres undefined)	–	–	–	37	16
Cc1cc(/C=C2/SC(=S)N(c3cccc(Cl)c3)C2=O)c(C)n1-c1cccnc1	–	–	–	30	–
Cc1cccc(C2Nc3cccc4cccc(c34)N2)c1	–	–	–	–	–
C#CC(=O)CC1(CN(Cc2ccccc2)C(=O)OC(C)(C)C)CCCCC1	·	·	40	–	·
COc1ccc(C)cc1NC(=O)C1CCN(S(=O)(=O)c2ccc3c(c2)NC(=O)CO3)CC1	–	–	–	–	–
O=C(COC(=O)c1ccc(O)cc1O)NC(=O)Cc1ccccc1	·	·	–	–	·

Source: PubChem BioAssay (several laboratories)
